Structures are written as SMILES. Where “and” joins values, the source holds several entries; their conditions need not be identical. Equal entries are not always repeated. Results filed as inconclusive are left out. Calls of active or inactive are those of the source. Calls come from the whole dose curve; as a rule, active = well fitted curve in the direction sought with a large enough effect; inconclusive = small, poorly fitted or top-dose-only effect, or another doubt; inactive = no such curve, though single readings can be large; an effect the other way counts as inactive or inconclusive.

These results are taken from PubChem BioAssay (NCATS).

Assay [1] is described as follows: P-glycoprotein substrates identified in KB-8-5-11 adenocarcinoma cell line, qHTS therapeutic library screen (AID 1346987). Note: nearly all actives have a fitted effect of over 65% in size. Put shortly: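 Human cervical adenocarcinoma KB-8-5-11 cells, selected in colchicine to over-express P-gp and assayed without it, were exposed for 72 h to titrated compounds. An ATP-based luminescent viability signal gave AC50.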
A short description of assay [2]: NS1 protein of Zika virus - qHTS assay to identify small molecule inhibitors in human HEK 293 cells (AID 1347053). Note: nearly all actives have a fitted effect of over 55% in size. The essentials:
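Compound-treated (1 h pre-infection) HEK 293 cells infected with ZIKV MR766, MOI = 0.5; after 24 h at 37 C, NS1 read by TR-FRET; data normalized to uninfected and infected controls.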
In general terms: Quantitative high-throughput screening tests each substance at several concentrations.

Assay [3] can be described thus: qHTS of pediatric cancer cell lines to identify multiple opportunities for drug repurposing: Primary screen for TC32 cells (AID 1347089). Note: nearly all actives have a fitted effect of over 60% in size. The essentials: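 qHTS, TC32, 48 h drug treatment, CellTiter-Glo luminescence as a proxy for metabolically active cells; primary top concentration 46 µM (MIPE 11-pt, NPC 8-pt); confirmatory 11-pt.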
Potency is the fitted concentration of half-maximal effect.

In the case of `Cc1ccc(C2=Nc3ccc(Cl)cc3OC2)cc1`, the Potency result in assay [1] and in assay [2] was “inactive” throughout.

Consider `CC[C@H](CC#N)OC(=O)N[C@@H](C)c1cccc(NC(=O)Nc2ccc(-c3cnco3)c(OC)c2)c1`, for which the Potency in assay [1] was 5.9 µM (active) and 5.8 µM (active); in assay [2] it was 235 nM (active); in assay [3], 1040 nM (active).

As for `CC(C)CNc1ccnc(NCc2csc(-c3ccccc3)n2)n1`, the Potency is 18.7 µM (active) and 10.3 µM (active) in assay [1]; 26400 nM (active) in assay [2].

Take `Cc1ccccc1-n1c(Cn2nc(-c3cccc(O)c3)c3c(N)ncnc32)nc2cccc(C)c2c1=O`: the Potency result in assay [1], in assay [2] and in assay [3] was “inactive” in each case.

As to `COc1cc(C=CC(=O)O)ccc1O`, the Potency result in assay [1], in assay [2] and in assay [3] was “inactive” in each case.

Consider `COc1ccc2c(c1)c(C1=C(c3c[nH]c4ccccc34)C(=O)NC1=O)cn2CCCN(C)C`, for which the Potency entry in assay [1], in assay [2] and in assay [3] was “inactive” throughout.

With `CC(C)(C)c1[nH]cnc1C=c1[nH]c(=O)c(=Cc2ccccc2)[nH]c1=O`, the Potency in assay [1] is 0.0024 µM (active); in assay [2], 3 nM (active); in assay [3], 6.8 nM (active).

Regarding `COc1c(C)c2c(c(O)c1CC=C(C)CCC(=O)O)C(=O)OC2`, the figures for the Potency in assay [1], in assay [2] and in assay [3] were 6.62 µM (active), 526 nM (active) and 5230 nM (active), respectively.

Turning to `O=C(O)c1nc(=O)[nH]c(=O)[nH]1`, the Potency result in assay [1] and in assay [2] was “inactive” throughout.

As for `COc1cc2c(cc1OC)CC(=O)N(CCCN(C)C[C@H]1Cc3cc(OC)c(OC)cc31)CC2`, the Potency entry in assay [1] and in assay [2] was “inactive” each time.

Take `CCCCC(C)(C)[C@H](O)C=C[C@H]1[C@H](O)CC(=O)[C@H]1CC=CCCCC(=O)O`: the Potency entry in assay [1] and in assay [2] was “inactive” throughout.

Regarding `CN1[C@H]2CC[C@H]1CC(OC(=O)c1c[nH]c3ccccc13)C2` (stereo not given in full), the Potency entry in assay [1], in assay [2] and in assay [3] was “inactive” in each case.

Turning to `CC[C@]1(O)C[C@H]2CN(CCC3=c4ccccc4=N[C]3[C@@](C(=O)OC)(c3cc4c(cc3OC)N(C)[C@H]3[C@@](O)(C(N)=O)[C@H](O)[C@]5(CC)C=CCN6CC[C@]43[C@@H]65)C2)C1`, the figures for the Potency in assay [1] and in assay [2] were 1.48 µM (active) and 1660 nM (active), respectively.

In the case of `Cc1cc(NC(=O)Nc2ccc(N(C)C)cc2)c2cc(F)cc(F)c2n1`, the Potency entry in assay [1], in assay [2] and in assay [3] was “inactive” in each case.

For the compound `CC(C)Oc1cc(Nc2nc(N[C@@H](C)c3ccc(F)cn3)ncc2Cl)[nH]n1`, in assay [1], the Potency is 4.69 µM (active) and 8.2 µM (active). Besides, in assay [2], the Potency entry is “inactive”.

For `COC(=O)[C@H](c1ccccc1Cl)N1CCc2sccc2C1`, the Potency entry in assay [1] and in assay [2] was “inactive” in each case.

As for `COc1ccc(-c2nc3ccc(C4=NNC(=O)CC4C)cc3[nH]2)cc1` (stereo not given), the Potency result in assay [1] and in assay [2] was “inactive” each time.

Consider `O=C(Nc1ccc(OC(F)(F)F)cc1)c1sccc1NCc1ccnc2ccccc12`, for which the Potency entry in assay [1], in assay [2] and in assay [3] was “inactive” in each case.
